Data: PMC11006913

Legend:
PRRX1 [1] = biological target: PRRX1 (Homo sapiens, UniProt P54821 80-166, F113S); assay: PBM; 200 nM protein, PBS; conditions: dsDNA, one strand shown
PRRX1 [2] = biological target: PRRX1 (Homo sapiens, UniProt P54821 80-166); assay: PBM; 200 nM protein, PBS; conditions: dsDNA, one strand shown
Chain of PRRX1 (Homo sapiens, UniProt P54821 80-166) (P54821 80-166): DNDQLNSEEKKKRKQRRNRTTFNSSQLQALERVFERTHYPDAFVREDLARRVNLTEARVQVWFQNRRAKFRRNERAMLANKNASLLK

Chain of PRRX1 (Homo sapiens, UniProt P54821 80-166, F113S) (P54821 80-166 F113S): as the sequence (P54821 80-166) above, with F34S counted along it

ATTACAAC
binding signal (PRRX1 [1]): 10.3 upbm affinity estimate (log intensity, higher = more binding, comparable within an allelic series)
binding signal (PRRX1 [2]): 12.1 upbm affinity estimate (log intensity, higher = more binding, comparable within an allelic series)

AATGAGGG
binding signal (PRRX1 [1]): 9.96 upbm affinity estimate (log intensity, higher = more binding, comparable within an allelic series)
binding signal (PRRX1 [2]): 11.2 upbm affinity estimate (log intensity, higher = more binding, comparable within an allelic series)

GCGCCAGA
binding signal (PRRX1 [1]): 9.32 upbm affinity estimate (log intensity, higher = more binding, comparable within an allelic series)
binding signal (PRRX1 [2]): 9.56 upbm affinity estimate (log intensity, higher = more binding, comparable within an allelic series)

CAAATGAG
binding signal (PRRX1 [1]): 10.1 upbm affinity estimate (log intensity, higher = more binding, comparable within an allelic series)
binding signal (PRRX1 [2]): 11.5 upbm affinity estimate (log intensity, higher = more binding, comparable within an allelic series)

CGACGTTA
binding signal (PRRX1 [1]): 9.76 upbm affinity estimate (log intensity, higher = more binding, comparable within an allelic series)
binding signal (PRRX1 [2]): 11.1 upbm affinity estimate (log intensity, higher = more binding, comparable within an allelic series)

CAGAACCC
binding signal (PRRX1 [1]): 9.51 upbm affinity estimate (log intensity, higher = more binding, comparable within an allelic series)
binding signal (PRRX1 [2]): 9.39 upbm affinity estimate (log intensity, higher = more binding, comparable within an allelic series)

ACCGTGCG
binding signal (PRRX1 [1]): 9.48 upbm affinity estimate (log intensity, higher = more binding, comparable within an allelic series)
binding signal (PRRX1 [2]): 9.43 upbm affinity estimate (log intensity, higher = more binding, comparable within an allelic series)

CCAACACC
binding signal (PRRX1 [1]): 9.31 upbm affinity estimate (log intensity, higher = more binding, comparable within an allelic series)
binding signal (PRRX1 [2]): 8.85 upbm affinity estimate (log intensity, higher = more binding, comparable within an allelic series)

AGGAGAGC
binding signal (PRRX1 [1]): 9.35 upbm affinity estimate (log intensity, higher = more binding, comparable within an allelic series)
binding signal (PRRX1 [2]): 9.36 upbm affinity estimate (log intensity, higher = more binding, comparable within an allelic series)

GCCTCTCA
binding signal (PRRX1 [1]): 9.4 upbm affinity estimate (log intensity, higher = more binding, comparable within an allelic series)
binding signal (PRRX1 [2]): 9.09 upbm affinity estimate (log intensity, higher = more binding, comparable within an allelic series)

CTCCGTAC
binding signal (PRRX1 [1]): 9.47 upbm affinity estimate (log intensity, higher = more binding, comparable within an allelic series)
binding signal (PRRX1 [2]): 9.24 upbm affinity estimate (log intensity, higher = more binding, comparable within an allelic series)

ATCAATTC
binding signal (PRRX1 [1]): 10.1 upbm affinity estimate (log intensity, higher = more binding, comparable within an allelic series)
binding signal (PRRX1 [2]): 11.9 upbm affinity estimate (log intensity, higher = more binding, comparable within an allelic series)

ACAGTCGG
binding signal (PRRX1 [1]): 9.61 upbm affinity estimate (log intensity, higher = more binding, comparable within an allelic series)
binding signal (PRRX1 [2]): 9.49 upbm affinity estimate (log intensity, higher = more binding, comparable within an allelic series)

CCCGTACG
binding signal (PRRX1 [1]): 9.21 upbm affinity estimate (log intensity, higher = more binding, comparable within an allelic series)
binding signal (PRRX1 [2]): 9.33 upbm affinity estimate (log intensity, higher = more binding, comparable within an allelic series)

CGGACGAC
binding signal (PRRX1 [1]): 9.43 upbm affinity estimate (log intensity, higher = more binding, comparable within an allelic series)
binding signal (PRRX1 [2]): 9.26 upbm affinity estimate (log intensity, higher = more binding, comparable within an allelic series)

AGGTTCGC
binding signal (PRRX1 [1]): 9.34 upbm affinity estimate (log intensity, higher = more binding, comparable within an allelic series)
binding signal (PRRX1 [2]): 9.02 upbm affinity estimate (log intensity, higher = more binding, comparable within an allelic series)

TCGTAACA
binding signal (PRRX1 [1]): 10.2 upbm affinity estimate (log intensity, higher = more binding, comparable within an allelic series)
binding signal (PRRX1 [2]): 11.3 upbm affinity estimate (log intensity, higher = more binding, comparable within an allelic series)

CGCGTCAG
binding signal (PRRX1 [1]): 9.4 upbm affinity estimate (log intensity, higher = more binding, comparable within an allelic series)
binding signal (PRRX1 [2]): 9.26 upbm affinity estimate (log intensity, higher = more binding, comparable within an allelic series)

CCAGAGTC
binding signal (PRRX1 [1]): 9.5 upbm affinity estimate (log intensity, higher = more binding, comparable within an allelic series)
binding signal (PRRX1 [2]): 9.46 upbm affinity estimate (log intensity, higher = more binding, comparable within an allelic series)

CCGGGGTC
binding signal (PRRX1 [1]): 9.27 upbm affinity estimate (log intensity, higher = more binding, comparable within an allelic series)
binding signal (PRRX1 [2]): 9.54 upbm affinity estimate (log intensity, higher = more binding, comparable within an allelic series)

AGGTCTTG
binding signal (PRRX1 [1]): 9.4 upbm affinity estimate (log intensity, higher = more binding, comparable within an allelic series)
binding signal (PRRX1 [2]): 9.41 upbm affinity estimate (log intensity, higher = more binding, comparable within an allelic series)

CCCAGGGA
binding signal (PRRX1 [1]): 9.4 upbm affinity estimate (log intensity, higher = more binding, comparable within an allelic series)
binding signal (PRRX1 [2]): 9.28 upbm affinity estimate (log intensity, higher = more binding, comparable within an allelic series)

CCATGACG
binding signal (PRRX1 [1]): 9.32 upbm affinity estimate (log intensity, higher = more binding, comparable within an allelic series)
binding signal (PRRX1 [2]): 9.37 upbm affinity estimate (log intensity, higher = more binding, comparable within an allelic series)

AATATGCC
binding signal (PRRX1 [1]): 9.8 upbm affinity estimate (log intensity, higher = more binding, comparable within an allelic series)
binding signal (PRRX1 [2]): 11.1 upbm affinity estimate (log intensity, higher = more binding, comparable within an allelic series)

AATCATGT
binding signal (PRRX1 [1]): 10.4 upbm affinity estimate (log intensity, higher = more binding, comparable within an allelic series)
binding signal (PRRX1 [2]): 12.2 upbm affinity estimate (log intensity, higher = more binding, comparable within an allelic series)

CCCCTTGC
binding signal (PRRX1 [1]): 9.32 upbm affinity estimate (log intensity, higher = more binding, comparable within an allelic series)
binding signal (PRRX1 [2]): 9.53 upbm affinity estimate (log intensity, higher = more binding, comparable within an allelic series)

CCAGGGAG
binding signal (PRRX1 [1]): 9.19 upbm affinity estimate (log intensity, higher = more binding, comparable within an allelic series)
binding signal (PRRX1 [2]): 8.8 upbm affinity estimate (log intensity, higher = more binding, comparable within an allelic series)

GCAAGGCC
binding signal (PRRX1 [1]): 9.45 upbm affinity estimate (log intensity, higher = more binding, comparable within an allelic series)
binding signal (PRRX1 [2]): 9.29 upbm affinity estimate (log intensity, higher = more binding, comparable within an allelic series)

GAGGCTGC
binding signal (PRRX1 [1]): 9.31 upbm affinity estimate (log intensity, higher = more binding, comparable within an allelic series)
binding signal (PRRX1 [2]): 9.36 upbm affinity estimate (log intensity, higher = more binding, comparable within an allelic series)

CCAAGCTC
binding signal (PRRX1 [1]): 9.29 upbm affinity estimate (log intensity, higher = more binding, comparable within an allelic series)
binding signal (PRRX1 [2]): 9.43 upbm affinity estimate (log intensity, higher = more binding, comparable within an allelic series)

AATAGGGT
binding signal (PRRX1 [1]): 10.2 upbm affinity estimate (log intensity, higher = more binding, comparable within an allelic series)
binding signal (PRRX1 [2]): 11.5 upbm affinity estimate (log intensity, higher = more binding, comparable within an allelic series)

AATCATCC
binding signal (PRRX1 [1]): 10.3 upbm affinity estimate (log intensity, higher = more binding, comparable within an allelic series)
binding signal (PRRX1 [2]): 12.1 upbm affinity estimate (log intensity, higher = more binding, comparable within an allelic series)

GCGTGCCA
binding signal (PRRX1 [1]): 9.08 upbm affinity estimate (log intensity, higher = more binding, comparable within an allelic series)
binding signal (PRRX1 [2]): 9.45 upbm affinity estimate (log intensity, higher = more binding, comparable within an allelic series)

CGCTCCAC
binding signal (PRRX1 [1]): 9.44 upbm affinity estimate (log intensity, higher = more binding, comparable within an allelic series)
binding signal (PRRX1 [2]): 9.3 upbm affinity estimate (log intensity, higher = more binding, comparable within an allelic series)

CTTCATTA
binding signal (PRRX1 [1]): 10.5 upbm affinity estimate (log intensity, higher = more binding, comparable within an allelic series)
binding signal (PRRX1 [2]): 12.8 upbm affinity estimate (log intensity, higher = more binding, comparable within an allelic series)
